Data: PubChem BioAssay (NCATS)
Results filed as inconclusive are left out. Unmarked numbers belong to inactive results. Calls of active or inactive are those of the source. Calls come from the whole dose curve; tested in HEK293 reporter line.

Assay: qHTS for Inhibitors of the Functional Ribonucleoprotein Complex (vRNP) of Lassa (LASV) Arenavirus: LASV Primary Screen - GLuc reporter signal (AID 1347082); note: nearly all actives have a fitted effect of over 60% in size
Conditions: LASV minigenome vRNP, Gaussia luciferase reporter; series mostly up to 57.5 µM; activity change, negative = inhibition: at the top concentration
% is set by controls: 0 for no effect and ±100 for the full control effect.

SMILES | Potency | activity change, negative = inhibition
CCN(CC)C(C)CN1c2ccccc2Sc2ccccc21 (stereo unspecified) | inactive | 
CC1(C)OC[C@@H]2O[C@@]3(C(=O)O)OC(C)(C)O[C@H]3[C@@H]2O1 |  | 3.31%
NC(=O)N1c2ccccc2C=Cc2ccccc21 | inactive | 
CC1(C)OC(=O)NC1=O |  | 6.24%
COC(=O)c1cc(Cl)ccc1OC |  | -8.6%
CN(C)C(=O)Oc1ccc[n+](C)c1 | inactive | 
Cc1cc2cc3c(C)cc(=O)oc3c(C)c2o1 | inactive | 
CCCCCC=CCC=CCCCCCCCC(=O)OCC |  | -3.49%
C[C@@H](O)[C@H]1C(=O)N2C(C(=O)O)=C(SCCN=CN)C[C@H]12 | inactive | 
CCCCC(=O)OCC(=O)[C@H]1[C@H](C)C[C@H]2[C@@H]3C[C@H](F)C4=CC(=O)C=C[C@]4(C)[C@@]3(F)[C@@H](O)C[C@@]21C |  | 12.6%
NC(=O)COCCN1CCN(C(c2ccccc2)c2ccc(Cl)cc2)CC1 (stereo unspecified) |  | -11.6%
O=C(O)c1[nH]n(-c2ccc(S(=O)(=O)O)cc2)c(=O)c1N=Nc1ccc(S(=O)(=O)O)cc1 |  | -1.46%
O=c1cc[nH]c(=S)[nH]1 |  | 27.9%
CC(=O)NCc1c(I)c(NC(C)=O)c(I)c(C(=O)O)c1I |  | 1.97%
COc1cc(C(=O)NC2CCCNC2)cc(OC)c1OC (stereo unspecified) |  | 13.5%
O=c1c(-c2ccc(O)cc2)coc2cc(O)cc(O)c12 | inactive | 
CCOC(=O)O[C@]1(C(=O)OCCl)CC[C@H]2[C@@H]3CCC4=CC(=O)C=C[C@]4(C)[C@H]3[C@@H](O)C[C@@]21C |  | 8.88%
Cc1scc2c1N(C(=O)CN1CCN(C)CC1)c1ccccc1NC2=O | inactive | 
CC(=O)NS(=O)(=O)c1ccc(N)cc1 |  | -0.349%

SMILES | Potency | activity change, negative = inhibition
CC(=O)Nc1ccc(/C=N/NC(N)=S)cc1 |  | 2.88%
Cc1ccc2ccc(Cl)cc2n1 |  | 2.51%
CO[C@]12C[C@@H](COC(=O)c3cncc(Br)c3)CN(C)[C@@H]1Cc1cn(C)c3cccc2c13 |  | -8.17%
Nc1ccn(C[C@@H](CO)OCP(=O)(O)O)c(=O)n1 |  | 7.92% [at 24.7 µM]
CCCC(=O)OCOC(=O)C1=C(C)NC(C)=C(C(=O)OC)C1c1cccc(Cl)c1Cl (stereo unspecified) |  | -6.12%
CC1(C)O[C@@H]2C[C@H]3[C@@H]4C[C@H](F)C5=CC(=O)C=C[C@]5(C)[C@@]4(F)[C@@H](O)C[C@]3(C)[C@]2(C(=O)CO)O1 |  | -2.53%
Cc1cc(=O)c2c(O)c3c(O)cc(=O)c4c3c3c(cc(O)c1c23)C(C)(C)C=4O |  | -22.9%
CC1COc2c(N3CCN(C)CC3)c(F)cc3c(=O)c(C(=O)O)cn1c23 (stereo unspecified) | inactive | 
Cc1ccc(-c2ncc(Cl)cc2-c2ccc(S(C)(=O)=O)cc2)cn1 |  | 6.88%
CN1C(C(=O)Nc2ccccn2)=C(O)c2sccc2S1(=O)=O | inactive | 
CC(=O)OC(C)C[N+](C)(C)C (stereo unspecified) | inactive | 
CCCc1c2oc(C(=O)O)cc(=O)c2cc2c(=O)cc(C(=O)O)n(CC)c12 |  | 2.37%
Clc1cccc(C(c2ccc3nc[nH]c3c2)n2ccnc2)c1 (stereo unspecified) |  | -8.89%
O=C1C(O)=C(O)C(=O)C(O)=C1O |  | -24.6%
NC(CO)(CO)CO |  | -15.6%
NS(=O)(=O)c1cc(Cl)c(Cl)c(S(N)(=O)=O)c1 |  | 3.83%
O=C(OOC(=O)c1ccccc1)c1ccccc1 |  | -0.712%
CC1c2ccccc2CN1NC(=O)c1ccc(Cl)c(S(N)(=O)=O)c1 (stereo unspecified) |  | 0.998%
C[N+]1(C)CCCC(OC(=O)C(O)(c2ccccc2)c2ccccc2)C1 (stereo unspecified) |  | -8.57%

Assay: qHTS for Inhibitors of the Functional Ribonucleoprotein Complex (vRNP) of Lassa (LASV) Arenavirus: Viability assay - alamar blue signal for LASV Primary Screen (AID 1347083); note: nearly all actives have a fitted effect of over 80% in size
Conditions: cell viability, alamar blue fluorescence (LASV minigenome counter-screen); series mostly up to 57.5 µM; activity change, negative = reduced viability: at the top concentration

SMILES | Potency | activity change, negative = reduced viability
CCN(CC)C(C)CN1c2ccccc2Sc2ccccc21 (stereo unspecified) | inactive | 
CC1(C)OC[C@@H]2O[C@@]3(C(=O)O)OC(C)(C)O[C@H]3[C@@H]2O1 |  | 0.174%
NC(=O)N1c2ccccc2C=Cc2ccccc21 | inactive | 
CC1(C)OC(=O)NC1=O |  | -1.41%
COC(=O)c1cc(Cl)ccc1OC |  | -7.07%
CN(C)C(=O)Oc1ccc[n+](C)c1 | inactive | 
Cc1cc2cc3c(C)cc(=O)oc3c(C)c2o1 |  | 0.398%
CCCCCC=CCC=CCCCCCCCC(=O)OCC |  | -0.177%
C[C@@H](O)[C@H]1C(=O)N2C(C(=O)O)=C(SCCN=CN)C[C@H]12 | inactive | 
CCCCC(=O)OCC(=O)[C@H]1[C@H](C)C[C@H]2[C@@H]3C[C@H](F)C4=CC(=O)C=C[C@]4(C)[C@@]3(F)[C@@H](O)C[C@@]21C |  | -18.4%
NC(=O)COCCN1CCN(C(c2ccccc2)c2ccc(Cl)cc2)CC1 (stereo unspecified) |  | 21.6%
O=C(O)c1[nH]n(-c2ccc(S(=O)(=O)O)cc2)c(=O)c1N=Nc1ccc(S(=O)(=O)O)cc1 |  | 3.09%
O=c1cc[nH]c(=S)[nH]1 |  | -29%
CC(=O)NCc1c(I)c(NC(C)=O)c(I)c(C(=O)O)c1I |  | 3.38%
COc1cc(C(=O)NC2CCCNC2)cc(OC)c1OC (stereo unspecified) |  | -0.861%
O=c1c(-c2ccc(O)cc2)coc2cc(O)cc(O)c12 | inactive | 
CCOC(=O)O[C@]1(C(=O)OCCl)CC[C@H]2[C@@H]3CCC4=CC(=O)C=C[C@]4(C)[C@H]3[C@@H](O)C[C@@]21C |  | 3.09%
Cc1scc2c1N(C(=O)CN1CCN(C)CC1)c1ccccc1NC2=O | inactive | 
CC(=O)NS(=O)(=O)c1ccc(N)cc1 |  | 7.06%

SMILES | Potency | activity change, negative = reduced viability
CC(=O)Nc1ccc(/C=N/NC(N)=S)cc1 |  | -9.76%
Cc1ccc2ccc(Cl)cc2n1 |  | 7.16%
CO[C@]12C[C@@H](COC(=O)c3cncc(Br)c3)CN(C)[C@@H]1Cc1cn(C)c3cccc2c13 |  | -3.49%
Nc1ccn(C[C@@H](CO)OCP(=O)(O)O)c(=O)n1 |  | 12.1% [at 24.7 µM]
CCCC(=O)OCOC(=O)C1=C(C)NC(C)=C(C(=O)OC)C1c1cccc(Cl)c1Cl (stereo unspecified) |  | -3.35%
CC1(C)O[C@@H]2C[C@H]3[C@@H]4C[C@H](F)C5=CC(=O)C=C[C@]5(C)[C@@]4(F)[C@@H](O)C[C@]3(C)[C@]2(C(=O)CO)O1 |  | 4.61%
Cc1cc(=O)c2c(O)c3c(O)cc(=O)c4c3c3c(cc(O)c1c23)C(C)(C)C=4O |  | 2.5%
CC1COc2c(N3CCN(C)CC3)c(F)cc3c(=O)c(C(=O)O)cn1c23 (stereo unspecified) | inactive | 
Cc1ccc(-c2ncc(Cl)cc2-c2ccc(S(C)(=O)=O)cc2)cn1 |  | -1.97%
CN1C(C(=O)Nc2ccccn2)=C(O)c2sccc2S1(=O)=O | inactive | 
CC(=O)OC(C)C[N+](C)(C)C (stereo unspecified) | inactive | 
CCCc1c2oc(C(=O)O)cc(=O)c2cc2c(=O)cc(C(=O)O)n(CC)c12 |  | 7.5%
Clc1cccc(C(c2ccc3nc[nH]c3c2)n2ccnc2)c1 (stereo unspecified) |  | -6.27%
O=C1C(O)=C(O)C(=O)C(O)=C1O |  | -80.7%
NC(CO)(CO)CO |  | -2.04%
NS(=O)(=O)c1cc(Cl)c(Cl)c(S(N)(=O)=O)c1 |  | 2.26%
O=C(OOC(=O)c1ccccc1)c1ccccc1 |  | -2.23%
CC1c2ccccc2CN1NC(=O)c1ccc(Cl)c(S(N)(=O)=O)c1 (stereo unspecified) |  | 17.8%
C[N+]1(C)CCCC(OC(=O)C(O)(c2ccccc2)c2ccccc2)C1 (stereo unspecified) |  | -4.46%
